# Records with an inconclusive call do not appear. Entries that show only a call come without a potency. Values without a mark were called inactive. Activity calls are given as the source filed them. Calls follow the shape of the dose curve; as a rule, active = well fitted curve in the direction sought with a large enough effect; inconclusive = small, poorly fitted or top-dose-only effect, or another doubt; inactive = no such curve, though single readings can be large; an effect the other way counts as inactive or inconclusive.
# Assays:
# [1] = test system: Zika virus NS2B-NS3 protease; assay: Primary screen GU AMC qHTS for Zika virus inhibitors (AID 1347154); conditions: Zika NS2B-NS3 unlinked protease, AMC fluorogenic substrate; series mostly up to 54.1 µM; also: nearly all actives have a fitted effect of over 70% in size; also: potency is read from the fitted curve at half-maximal effect
# Procedure, shortened: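 Fluorogenic AMC-substrate cleavage by noncovalent NS2B-NS3 protease complex (25 nM, pH 8.0 Tris buffer with Tween 20) followed for 15 minutes at room temperature (~20% conversion). Percent inhibition from ex340/em450 signal change, fitted by 4-parameter Hill equation.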
# [2] = test system: Zika virus NS2B-NS3 protease (unlinked complex); assay: Primary screen GU Rhodamine qHTS for Zika virus inhibitors: Unlinked NS2B-NS3 protease assay (AID 1347159); conditions: Recombinant ZIKV NS2B-NS3 protease, Rhodamine110 substrate fluorescence; series mostly up to 107 µM; also: nearly all actives have a fitted effect of over 60% in size
# Procedure, shortened: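 Noncovalent NS2B hydrophilic domain/NS3 protease complex (25 nM final) in 10 mM Tris-HCl pH 8.0, 0.01% Tween 20, preincubated 15 min with compounds (up to 114 microM), then 1.5 microM Rhodamine110 substrate. Fluorescence change over 15 min fitted to 4-parameter Hill.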
# [3] = test system: Zika virus NS2B-NS3 protease (linked construct); assay: Primary screen NINDS Rhodamine qHTS for Zika virus inhibitors (AID 1347160); conditions: purified NS2B-NS3 protease, Rhodamine110 substrate fluorescence; series mostly up to 57.1 µM; also: nearly all actives have a fitted effect of over 55% in size
# Procedure, shortened: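 Purified NS2B-NS3 protease with the NS2B hydrophilic domain joined by a flexible linker (25 nM) in 10 mM Tris-HCl pH 8.0, 0.01% Tween 20, preincubated 15 min at RT with compound; Rhodamine110 peptide substrate 1.5 µM; fluorescence change over 15 min; 4-parameter Hill fit.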
# [4] = Confirmatory screen NINDS Rhodamine qHTS for Zika virus inhibitors (AID 1347161); conditions: purified enzyme assay, Rhodamine110 substrate fluorescence, 15 min; also: potency is read from the fitted curve at half-maximal effect; nearly all actives have a fitted effect of over 60% in size
# Procedure, shortened: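 Aprotinin served as in-plate control. Conditions: 25 nM linked NS2B-NS3, pH 8.0 Tris buffer, titrated compounds, 15 min preincubation and 15 min reaction with 1.5 microM Rhod110 substrate at room temperature.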
# [5] = test system: Zika virus NS2B-NS3 protease (linked construct); assay: 384 well plate NINDS Rhodamine confirmatory qHTS for Zika virus inhibitors (AID 1347164); conditions: rhodamine-110 peptide substrate fluorescence; also: potency is read from the fitted curve at half-maximal effect; nearly all actives have a fitted effect of over 65% in size
# Procedure, shortened: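 Compounds are incubated about 15 minutes with linked protease (5, 30 or 60 nM final). Rhodamine 110-tagged Ac-LKRR substrate (10 microM final) is added and fluorescence measured after 25 minutes.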
# [6] = Vero cells viability qHTS for Zika virus inhibitors (AID 1347167); conditions: cytotoxicity counter-screen (Zika); series mostly up to 45.9 µM; also: potency is read from the fitted curve at half-maximal effect
# Procedure, shortened: (§1)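 Compounds were tested in concentration series on cells grown in DMEM containing 4% FBS. After 24 to 48 hours, cellular ATP was measured by luminescence with CellTiter Glo.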
# [7] = HepG2 cells viability qHTS for Zika virus inhibitors (AID 1347168); conditions: Zika counter-screen; series mostly up to 45.9 µM
# Procedure, shortened: as §1
# [8] = Confirmatory screen GU Rhodamine qHTS for Zika virus inhibitors qHTS (AID 1347157); conditions: purified enzyme assay, Rhodamine110 substrate fluorescence, 15 min; also: potency is read from the fitted curve at half-maximal effect; nearly all actives have a fitted effect of over 70% in size
# Procedure, shortened: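 Percent inhibition came from the 15-min rise in Rhodamine110 fluorescence (1.5 microM substrate, ~15% conversion), normalized to no-inhibitor and no-enzyme wells and Hill-fitted. Unlinked protease, 25 nM, pH 8.0 Tris buffer; compounds up to 114 microM, 15-min preincubation.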
# [9] = Tertiary RLuc qRT-PCR qHTS assay for Zika virus inhibitors (AID 1347169); conditions: infected Vero cells, reporter luminescence, 48-72 h; series mostly up to 45.9 µM; also: nearly all actives have a fitted effect of over 55% in size; also: potency is read from the fitted curve at half-maximal effect; as to activity change, negative = inhibition: top concentration of the series differs between compounds
# Procedure, shortened: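 Orthogonal cell-based infection assay using recombinant ZIKV-RLuc (Cambodian) in Vero cells; compound added prior to virus at MOI 1-2. Incubation lasts 48-72 hrs at 37 degrees C before live-cell Renilla substrate is added and luminescence measured.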
# [10] = OV-KATE Cancer Cell Toxicity qHTS against the NCATS CANVASS Library (AID 1347345); conditions: OV-KATE cells viability, CellTiter-Glo luminescence, 72 h; series mostly up to 76 µM
# Procedure, shortened: (§2)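 In this cytotoxicity screen, 1000 cells per well rested 4 hours, then received compound (11 concentrations) for a 72-hour incubation; an ATP-dependent luminescent signal (CellTiter-Glo) was the endpoint.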
# [11] = HPAF-II Cancer Cell Toxicity qHTS against the NCATS CANVASS Library (AID 1347346); conditions: HPAF-II viability, CellTiter-Glo ATP luminescence, 72 h; series mostly up to 76 µM; also: nearly all actives have a fitted effect of over 55% in size
# Procedure, shortened: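 HPAF-II cells at 1000 cells/well were treated with an 11-point concentration series for 72 hours at 37 degrees C. Viability read by CellTiter-Glo luminescence.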
# [12] = UWB1.289 Cancer Cell Toxicity qHTS against the NCATS CANVASS Library (AID 1347347); conditions: UWB1.289 viability, CellTiter-Glo luminescence, 72 h; series mostly up to 76 µM; also: nearly all actives have a fitted effect of over 60% in size
# Procedure, shortened: as §2
# [13] = OV-SAHO Cancer Cell Toxicity qHTS against the NCATS CANVASS Library (AID 1347348); conditions: OV-SAHO viability, CellTiter-Glo luminescence, 72 h; series mostly up to 76 µM; also: nearly all actives have a fitted effect of over 55% in size
# Procedure, shortened: as §2
# [14] = Panc-1005 Cancer Cell Toxicity qHTS against the NCATS CANVASS Library (AID 1347349); conditions: Panc-1005 viability, CellTiter-Glo luminescence, 72 h; series mostly up to 76 µM; also: nearly all actives have a fitted effect of over 60% in size
# Procedure, shortened: as §2
# [15] = U-118MG Cancer Cell Toxicity qHTS against the NCATS CANVASS Library (AID 1347351); conditions: U-118MG viability, CellTiter-Glo luminescence, 72 h; series mostly up to 76 µM
# Procedure, shortened: as §2
# [16] = UWB1.289-WTBRCA1 Cancer Cell Toxicity qHTS against the NCATS CANVASS Library (AID 1347354); conditions: UWB1.289-WTBRCA1 viability, CellTiter-Glo luminescence, 72 h; at 76 µM (top of the series)
# Procedure, shortened: (§3)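 Cells at 1000/well were given compound 4 h after plating in an 11-point series. Viability was read by CellTiter-Glo luminescence after 72 h at 37 degrees C.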
# [17] = HEK-293 Cancer Cell Toxicity qHTS against the NCATS CANVASS Library (AID 1347355); conditions: HEK-293 viability, CellTiter-Glo luminescence, 72 h; series mostly up to 91.4 µM; also: nearly all actives have a fitted effect of over 65% in size
# Procedure, shortened: as §3
# [18] = HPAF-II 24hr Apoptosis Induction qHTS against the NCATS CANVASS Library (AID 1347356); conditions: HPAF-II caspase-3/7 Caspase-Glo luminescence; series mostly up to 91.4 µM
# Procedure, shortened: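 HPAF-II cells (500/well) exposed to compounds in 11-point series for 24 h at 37 degrees C; caspase-3/7 activity read by Caspase-Glo luminescence after 15 min at room temperature. Doxorubicin titration as control.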
# [19] = test system: Zika virus NS2B-NS3 protease (linked); assay: 384 well plate NINDS AMC confirmatory qHTS for Zika virus inhibitors (AID 1347163); conditions: Recombinant NS2B-NS3 protease, Ac-VKTGKR-AMC fluorescence; series mostly up to 1 mM; also: nearly all actives have a fitted effect of over 50% in size; also: potency is read from the fitted curve at half-maximal effect;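 as to activity change, negative = inhibition: linked protease at 5 30 or 60 nM final depending on run; fluorescence of AMC released from Ac-VKTGKR-AMC peptide cleaved by the protease; top concentration of the series differs between compounds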
# Procedure, shortened: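 Linked NS2B-NS3 protease (final 5 nM, 30 nM or 60 nM) was preincubated with compounds (final up to 1 mM) for ~15 minutes. Ac-VKTGKR-AMC substrate (final 30 microM) then reacted for 25 minutes at room temperature in the dark. Fluorescence (ex 355/em 460 nm) was normalized to no-enzyme and no-inhibitor controls.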
# [20] = ZIKV-mCherry secondary qHTS for Zika virus inhibitors (AID 1347158); conditions: Vero cells, ZIKV-mCherry infection imaging, 48-72 h; also: potency is read from the fitted curve at half-maximal effect
# Procedure, shortened: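 Vero cells (5,000/well) were given compound, then infected with ZIKV-mCherry at MOI 1 for 48–72 h at 37 °C. After PFA fixation and Hoechst staining, imaging gave percent mCherry-positive cells. The positivity threshold was RFU above 450, 3 SD over negative controls.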
compound,measurement,setting,value
CC(=O)NC1CCSC1=O (centres undefined),Potency,[1],inactive
CCOC(=O)CC(SP(=S)(OC)OC)C(=O)OCC (centres undefined),Potency,[1],inactive
CNC(C)(C)Cc1ccccc1,Potency,[1],inactive
COP(=S)(OC)SCN1C(=O)c2ccccc2C1=O,Potency,[1],inactive
CCCCC/C=C\C/C=C\C/C=C\C/C=C\CCCC(=O)NCC(=O)O,Potency,[1],25.6 µM (active)
C=CCN1C[C@H](C)N([C@H](c2ccc(C(=O)N(CC)CC)cc2)c2cccc(OC)c2)C[C@H]1C,Potency,[1],inactive
same,"activity change, negative = inhibition",[2],-8.84% [at 19.1 µM]
same,"activity change, negative = inhibition",[3],6.42% [at 10.7 µM]
C[C@]12CC[C@@H]3c4ccc(OC(=O)N(CCCl)CCCl)cc4CC[C@H]3[C@@H]1CC[C@@H]2O,Potency,[1],15.8 µM (active)
same,Potency,[4],1.97 µM (active)
same,Potency,[5],39.8 µM (active)
same,Potency,[6],inactive
same,outcome,[7],inactive
CC(=O)OCC1=C(C(=O)O)N2C(=O)[C@@H](N)[C@H]2SC1,Potency,[1],inactive
same,Potency,[8],22.1 µM (active)
same,outcome,[2],inactive
same,Potency,[4],24.8 µM (active)
same,Potency,[9],inactive
O=C(O)c1ccc(=O)[nH]c1,Potency,[1],inactive
C[C@]12CC[C@@H]3c4ccc(OC(=O)N(CCCl)CCCl)cc4CC[C@H]3[C@@H]1CC[C@@H]2OP(=O)(O)O,outcome,[3],inactive
C=C(C)[C@H]1CN[C@H](C(=O)O)[C@H]1CC(=O)O,Potency,[1],inactive
CCCCCCC(=O)CCCCCC/C=C/C[C@@H](O)[C@H](O)[C@@](N)(CO)C(=O)O,Potency,[1],inactive
[N-]=[N+]=CC(=O)OC[C@H](N)C(=O)O,Potency,[1],inactive
COC(=O)C(Cl)C(=O)OC,Potency,[1],inactive
Clc1cccc(SC2CCNCC2)n1,Potency,[1],inactive
COC1CC(=C(c2cccs2)c2cccs2)C[N+](C)(C)C1 (centres undefined),Potency,[1],inactive
CC(C)N(CCC(C(N)=O)(c1ccccc1)c1ccccn1)C(C)C (centres undefined),Potency,[1],inactive
same,outcome,[2],inactive
same,outcome,[3],inactive
NCCc1ccc(O)cc1,Potency,[1],inactive
same,outcome,[3],inactive
same,outcome,[10],inactive
same,outcome,[11],inactive
same,outcome,[12],inactive
same,outcome,[13],inactive
same,outcome,[14],inactive
same,outcome,[15],inactive
same,outcome,[16],inactive
same,outcome,[17],inactive
same,outcome,[18],inactive
CCC(C)C(C)(COC(N)=O)COC(N)=O (centres undefined),Potency,[1],inactive
CCOP(=S)(OCC)Oc1ccc2c(C)c(Cl)c(=O)oc2c1,Potency,[1],inactive
C[C@]12CC[C@H]3[C@@H](CCC4=CC(=O)CC[C@@H]43)[C@@H]1CC[C@@H]2OC(=O)CCC1CCCCC1,Potency,[1],inactive
Nc1ccccc1,Potency,[1],inactive
O=c1c(C2CC(c3ccc(-c4ccc(Br)cc4)cc3)Cc3ccccc32)c(O)sc2ccccc12 (centres undefined),Potency,[4],2.2 µM (active)
same,Potency,[19],11.2 µM (active)
same,Potency,[5],17.8 µM (active)
same,Potency,[6],inactive
same,outcome,[7],inactive
CC(C)(N)Cc1ccccc1Cl,Potency,[1],inactive
O=C1CN=C(c2ccccc2)c2cc([N+](=O)[O-])ccc2N1,Potency,[1],inactive
COc1cc(OC)c(OC)cc1C=O,Potency,[1],inactive
C[C@]12Cc3cn[nH]c3C[C@@H]1CC[C@@H]1[C@@H]2CC[C@@]2(C)[C@H]1CC[C@]2(C)O,Potency,[1],inactive
COc1cccc2c1C(=O)c1c(O)c3c(c(O)c1C2=O)C[C@@](O)(C(=O)CO)CC3OC1CC(N2CCOC(OC)C2)C(O)C(C)O1 (some centres undefined),Potency,[1],inactive
O=C(Nc1ccc(Br)cc1)c1cc(Br)cc(Br)c1O,Potency,[1],35.5 µM (active)
same,Potency,[20],8.91 µM (active)
same,Potency,[4],3.12 µM (active)
same,Potency,[19],inactive
same,Potency,[5],44.7 µM (active)
same,Potency,[6],23.4 µM (active)
same,outcome,[7],inactive
same,Potency,[9],8.29 µM (active)
c1ccc(N2CCNCC2)cc1,Potency,[1],inactive
CN1CC[C@]23c4c5ccc(O)c4O[C@H]2[C@@H](O)CC[C@H]3[C@H]1C5,Potency,[1],inactive
C[C@]12CCC(=O)C=C1CC[C@@H]1[C@H]3CC[C@](C)(O)[C@@]3(C)CC[C@@H]12,Potency,[1],inactive
CC(C)(C)NCC(O)c1ccccc1Cl (centres undefined),Potency,[1],inactive
COc1c2c(cc3c1OCO3)CCN(C)C2,Potency,[1],inactive
CC(=O)C1CCOC1=O (centres undefined),Potency,[1],inactive
CC(NC(C)(C)C)C(=O)c1cccc(Cl)c1 (centres undefined),Potency,[1],inactive
same,outcome,[2],inactive
same,outcome,[3],inactive
O=C1OC(c2ccc(O)c(S(=O)(=O)O)c2)(c2ccc(O)c(S(=O)(=O)O)c2)c2c(Br)c(Br)c(Br)c(Br)c21,Potency,[8],3.16 µM (active)
same,Potency,[4],2.51 µM (active)
same,Potency,[19],112 µM (active)

# Source: PubChem BioAssay (NCATS)
